# Experimental data as given in PubChem BioAssay AID2205 (University of Pittsburgh Molecular Library Screening Center, 2009).
# About 1,600 (0.8%) of roughly 200,000 compounds were called active. This is one part of a sample in which actives are shown more often than they occur.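 Rule for the calls: active = plate Z-score above 3 for both tubulin-high and condensed-nucleus cell shares, with cell loss under 80%, at 10 µM; inactive = the rest, inconclusive results apart.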
# Experiment: microtubule stabilizers in HeLa cells, primary screen, imaging, high-content imaging (AID 2205);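 for % tubulin-high responders: anti alpha tubulin signal scored within the nucleus-defined area of each cell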;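 for toxicity: 0% = mean cell density of plate MIN control wells and 100% = no cells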
# Conditions: HeLa tubulin immunostaining HCS, 24 h, at 10 µM; % Hoechst-high responders: measured here: nuclear condensation Hoechst responders, stronger effect = higher value, share of cells brighter than vehicle mean+2SD; % tubulin-high responders: stronger effect = higher value, share of cells brighter than vehicle mean+2SD; toxicity: measured here: cytotoxicity by cell density
Structure (SMILES),% Hoechst-high responders,% tubulin-high responders,toxicity
COc1ccccc1C(c1nnnn1CC1CCCO1)N1CCN(c2ccccc2)CC1 (centres undefined),1.03%,3.39% (inactive),0.528%
NC1=NC(=O)S/C1=C\c1ccc(O)cc1,3.29%,1.93% (inactive),4.56%
Cc1noc(C)c1S(=O)(=O)Nc1ccc(C(=O)N2CCN(c3ccc(F)cc3)CC2)cc1,2.09%,1.32% (inactive),5.68%
NC(=O)c1ccc(NC(=O)COC(=O)c2c3c(nc4ccccc24)/C(=C\c2ccc4c(c2)OCO4)CCC3)cc1,1.77%,5.36% (inactive),8.9%
Cc1ccc(CNC(=O)C2CC(c3ccccc3[N+](=O)[O-])=NO2)o1 (centres undefined),2.18%,1.45% (inactive),2.23%
O=C(Nc1ccon1)c1sc2ccccc2c1Cl,2.6%,2.29% (inactive),5.2%
CCOC(=O)c1c(C)[nH]c(C(=O)COc2ccc3c(c2)OCO3)c1C,3.29%,2.42% (inactive),11.4%
CCc1nnc(NS(=O)(=O)c2ccc(N=Cc3c(C)[nH]n(-c4ccc(C)cc4)c3=O)cc2)s1,2.28%,1.91% (inactive),6.1%
CC(/C=N/NC(=O)c1ccncc1)=C\c1ccco1,2.03%,3.19% (inactive),5.26%
CCOC(=O)N1CCN(S(=O)(=O)c2ccc(C(=O)Nc3ccc(F)cc3F)cc2)CC1,35.2%,29.1% (active),67.6%
Nc1nonc1-n1nnc(C(=O)N/N=C/c2cc(Br)ccc2O)c1CSC1=NCCS1,0.673%,9.12% (inactive),24.4%
O=c1[nH]n(-c2ccc([N+](=O)[O-])cc2)c(=O)c2ccccc12,1.89%,3.4% (inactive),9.65%
Cc1nn(-c2ccccc2)c(-n2cccc2)c1C(=O)O,3.22%,2.89% (inactive),10.5%
CCOC(=O)N/N=C/c1cn(Cc2ccccc2Cl)c2ccccc12,1.41%,1.99% (inactive),3.67%
Cn1cccc1/C=N/NC(=O)c1ccc(OC(F)(F)C(F)F)cc1,2.53%,6.72% (inactive),7.37%
CCOc1[nH]n(-c2ccc(Cl)cc2)c(=O)c1C=Nc1ccc(O)cc1,12.9%,33.2% (active),43.1%
CC(C)C(=O)NC(=S)Nc1ccccc1F,1.63%,3.48% (inactive),5.15%
O=C(NC(=S)Nc1ccc(S(=O)(=O)N2CCOCC2)cc1)c1ccccc1[N+](=O)[O-],1.54%,3.32% (inactive),3.74%
CSc1nc(N(C)NC(=O)c2cccc(C)c2)c2ccccc2n1,33.9%,13.4% (inactive),39.2%
O=C(CSc1ccccn1)Nc1nc2c(ccc3ccccc32)s1,1.64%,2.26% (inactive),7.1%
S=C(NCc1ccc2c(c1)OCO2)NCc1ccco1,2%,2.06% (inactive),3.56%
CCC(C)NC(=O)/C=C/c1ccc(S(=O)(=O)NCc2ccco2)cc1 (centres undefined),1.97%,1.46% (inactive),3.99%
O=c1ccc2cc(S(=O)(=O)N3CCN(c4ccccc4)CC3)ccc2o1,1.39%,0.945% (inactive),5.98%
